Compounds with a hit are over-represented: about 1.9% of the library has one in this group of screens.
EBNA-1 inhibitor – blocks EBNA-1 binding to DNA; EBNA-1 DNA binding, fluorescence polarization; inhibition, % at 14.8 µM; 300,000 tested, 0.34% active; AID 1950; in the data active = inhibition above about 28%
aDG glyco up – increases alpha dystroglycan glycosylation; 360,000 tested, 0.22% active; activation, % at 10 µM; AID 624168; Pro5-aDG cells, alpha-DG glycosylation AlphaScreen (IIH6); 0% Pro5, 100% B10-LARGE cell signal;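 active = activation of at least 8% versus controls, or a plate z-score of at least 8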;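 note: Pro5 are CHO cells carrying HIG-tagged alpha-DG that lacks glycosylation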
NR1D1 modulator – modulators of human Rev-erb alpha DNA binding. activity, % at 10 µM. AID 1259318. 370,000 tested, 0.79% active. Rev-erbα–FITC-DNA binding, fluorescence polarization, 90 min. P20393;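 active = activity above about 14%, limit read from the data; passing the limit was not always enough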;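 note: 0% = DMSO wells with 35 nM protein and 100% = DMSO wells with 750 nM protein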
Target sequence (P20393 whole entry, looked up): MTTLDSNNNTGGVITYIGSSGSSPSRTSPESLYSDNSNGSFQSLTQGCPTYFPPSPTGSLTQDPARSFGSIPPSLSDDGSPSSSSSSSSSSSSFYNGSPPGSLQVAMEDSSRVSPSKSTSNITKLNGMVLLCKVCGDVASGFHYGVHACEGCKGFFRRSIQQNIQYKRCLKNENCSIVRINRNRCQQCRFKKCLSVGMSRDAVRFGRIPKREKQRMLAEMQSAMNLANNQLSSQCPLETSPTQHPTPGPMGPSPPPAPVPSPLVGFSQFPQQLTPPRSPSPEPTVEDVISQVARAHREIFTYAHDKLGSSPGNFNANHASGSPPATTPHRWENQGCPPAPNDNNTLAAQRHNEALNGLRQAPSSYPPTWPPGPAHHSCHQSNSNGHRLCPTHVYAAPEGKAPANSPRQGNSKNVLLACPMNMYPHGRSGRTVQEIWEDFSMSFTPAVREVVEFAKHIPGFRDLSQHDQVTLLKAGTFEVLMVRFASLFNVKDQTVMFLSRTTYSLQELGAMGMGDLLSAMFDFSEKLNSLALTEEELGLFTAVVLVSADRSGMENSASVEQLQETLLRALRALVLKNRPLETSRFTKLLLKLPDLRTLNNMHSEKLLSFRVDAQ
PG9 binder – small molecules binding HIV-1 gp120 antibody PG9 | TR-FRET gp120-PG9 antibody binding | 360,000 tested, 0.43% active | inhibition, % at 6.7 µM; in the data active = inhibition above about 8.5%
p47phox inh – p47phox (human) inhibition; P14598; p47phox/p22phox peptide binding, fluorescence polarization, 2 h; inhibition, % at 24.7 µM; 220,000 tested, 0.53% active; AID 1274;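 active = inhibition above about 30%, limit read from the data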;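 note: 0% = p47phox with labelled peptide and 100% = labelled peptide alone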
ZTA DNA inh – counter-screen for EBNA-1 inhibitors: inhibitors of Epstein-Barr virus ZTA | ZTA-DNA binding, fluorescence polarization | inhibition, % at 11 µM | 320,000 tested, 0.15% active | P03206; in the data active = inhibition above about 33%
The depositor's hits bear a star.

Results for O=C(COC(=O)/C=C/c1ccc(OC(F)F)cc1)NCCN1C(=O)CSC1=O ?
EBNA-1 inhibitor: -9; aDG glyco up: 0; NR1D1 modulator: -4; PG9 binder: -1; p47phox inh: 46*; ZTA DNA inh: -9

Results for O=C(O)C1CCCCC1C(=O)NCCCn1ccnc1 (stereo not given) ?
EBNA-1 inhibitor: 0; aDG glyco up: 0; NR1D1 modulator: 1; p47phox inh: 36*; ZTA DNA inh: -2

What do the screens show for `Cc1csc2c(=O)sc(NC(=O)c3ccc(F)cc3)nc12`?
EBNA-1 inhibitor: 8; aDG glyco up: 0; NR1D1 modulator: 3; PG9 binder: -3; p47phox inh: -10; ZTA DNA inh: 4

Results for O=C(COc1ccc(S(=O)(=O)N2CCCCC2)cc1)NCc1cccnc1 ?
EBNA-1 inhibitor: -1; aDG glyco up: 0; NR1D1 modulator: 6; PG9 binder: 0; p47phox inh: 35*; ZTA DNA inh: -11

How did CCOC(=O)[C@@]12CCCC3=C1N(CCC3)C(=O)[C@H]2CC(=O)NCCCOC do in these assays?
NR1D1 modulator: -2

What do the screens show for `COc1ccc(C(=O)/C=C/C(=O)N(CC(=O)NC2CCCCC2)Cc2ccccc2OC)c(O)c1`?
aDG glyco up: 0; NR1D1 modulator: -3; PG9 binder: 0; p47phox inh: 33*

How did CCSc1nc(C2CC2)cc(-c2cccs2)c1C#N do in these assays?
EBNA-1 inhibitor: 8; aDG glyco up: 0; NR1D1 modulator: 7; PG9 binder: 0; p47phox inh: -12; ZTA DNA inh: 18

Results for Cc1cc(N2CCN(c3nc4ccccc4s3)CC2)n2ncnc2n1 ?
EBNA-1 inhibitor: 12; aDG glyco up: 4.2*; NR1D1 modulator: 4; PG9 binder: 0; p47phox inh: -4; ZTA DNA inh: -7

What do the screens show for `O=C(O)c1cccc(CN2C(=O)c3ccccc3C2=O)c1`?
EBNA-1 inhibitor: -9; aDG glyco up: 0; NR1D1 modulator: -4; PG9 binder: -1; ZTA DNA inh: 8

Results for CSc1nc(-c2ccc(Cl)cc2)c(C#N)c(=O)[nH]1 ?
EBNA-1 inhibitor: -8; aDG glyco up: 0; NR1D1 modulator: -4; PG9 binder: 4; p47phox inh: -12; ZTA DNA inh: -19

Results for CC1CCN(CCCn2c(=S)[nH]c3c(sc4ccc([N+](=O)[O-])cc43)c2=O)CC1 ?
EBNA-1 inhibitor: 12; aDG glyco up: 0; NR1D1 modulator: -3; PG9 binder: 1; p47phox inh: 0; ZTA DNA inh: -10

What do the screens show for `O=C1C=C(N(CCO)Cc2ccccc2)c2ccccc2C1=O`?
aDG glyco up: 14*; p47phox inh: 3

How did COc1cccc(NC(=O)Cn2nnc(C(=O)Nc3ccccc3)c2N)c1 do in these assays?
EBNA-1 inhibitor: 15; aDG glyco up: 0; NR1D1 modulator: 0; PG9 binder: -1; p47phox inh: -5; ZTA DNA inh: 10

Results for CCCOc1ccc(NC(N)=O)cc1OCCC ?
EBNA-1 inhibitor: 9; aDG glyco up: 0; NR1D1 modulator: 0; PG9 binder: 2; p47phox inh: 31*; ZTA DNA inh: 8

Results for CCC(CO)Oc1cc(NCc2ccc(C(C)(C)C)cc2)c2ncn(C(C)C)c2c1 (stereo not given) ?
aDG glyco up: 5.2*; NR1D1 modulator: 5; PG9 binder: -1

How did CCNC(=O)Cn1cc(C(F)(F)F)cc(Cl)c1=O do in these assays?
EBNA-1 inhibitor: 9; aDG glyco up: 0; NR1D1 modulator: 7; PG9 binder: -1; p47phox inh: -7; ZTA DNA inh: 11

Results for Cc1cccc(-n2ncc(C#N)c2N)c1 ?
EBNA-1 inhibitor: -6; aDG glyco up: 0; NR1D1 modulator: 3; PG9 binder: 0; p47phox inh: 172*; ZTA DNA inh: -1

Results for O=C(Nc1ccc(OC(F)(F)F)cc1)Nc1c(-c2ccc(C(F)(F)F)cc2)nc2ncccn12 ?
NR1D1 modulator: -3

What do the screens show for `O=C(Nc1cccc([N+](=O)[O-])c1)c1cccc(C(=O)Nc2cccc([N+](=O)[O-])c2)c1`?
EBNA-1 inhibitor: 4; aDG glyco up: 0; NR1D1 modulator: -7; PG9 binder: -4; p47phox inh: 41*; ZTA DNA inh: 1

How did C[C@@H]1/C=C/CC(=O)N[C@H](c2cccc(Br)c2)[C@H](C)/C=C/CC(=O)N[C@@H]1c1cccc(Br)c1 do in these assays?
NR1D1 modulator: 5

What do the screens show for `Cc1ccc(S(=O)(=O)/N=C2/C=C(Sc3ncn[nH]3)C(=O)c3ccccc32)c(C)c1`?
EBNA-1 inhibitor: 6; p47phox inh: 37*; ZTA DNA inh: 31

How did CCCCCn1c(N)c(-c2nc3ccccc3o2)c2c([N+](=O)[O-])nn(C)c(=O)c21 do in these assays?
EBNA-1 inhibitor: 1; aDG glyco up: 0; NR1D1 modulator: -39; PG9 binder: 1; p47phox inh: 38*; ZTA DNA inh: 4

Results for CCCn1c(C)cc(/C=C(\C#N)C(=O)OCC(=O)Nc2cccc(S(N)(=O)=O)c2)c1C ?
aDG glyco up: 0; NR1D1 modulator: -8; PG9 binder: -1; ZTA DNA inh: 16

Results for Cc1cccc(Cn2cc(COC(=O)N3CCCC3)nn2)c1 ?
NR1D1 modulator: -7

What do the screens show for `CCOc1ccc(OCC)c2sc(C)nc12`?
EBNA-1 inhibitor: 12; aDG glyco up: 0; NR1D1 modulator: 1; PG9 binder: 2; p47phox inh: 59*; ZTA DNA inh: -9

Results for c1ccc(Cn2c(SCC3CCCCC3)nnc2-c2cccnc2)cc1 ?
NR1D1 modulator: -3

Results for O=C(Nc1nnc(-c2cccnc2)s1)c1cnc2ccccc2c1 ?
NR1D1 modulator: -8

Results for CC(C)N(Cc1nc(-c2ccccc2)no1)C(=O)c1ccc(Cl)cc1 ?
EBNA-1 inhibitor: 2; aDG glyco up: 0; NR1D1 modulator: 5; PG9 binder: -2; p47phox inh: 59*; ZTA DNA inh: -9

Results for O=C(NCc1ccccc1)C(=O)NCC(c1ccco1)N1CCN(c2ccccc2F)CC1 (stereo not given) ?
EBNA-1 inhibitor: -3; aDG glyco up: 0; NR1D1 modulator: 2; PG9 binder: -1; p47phox inh: 59*; ZTA DNA inh: 1

Results for c1ccc(CNc2nc(NCc3ccccc3)c3ccccc3n2)cc1 ?
EBNA-1 inhibitor: -8; aDG glyco up: 0; p47phox inh: 88*; ZTA DNA inh: 2

What do the screens show for `COc1ccccc1N(C)S(=O)(=O)c1ccc(C(=O)NC(C)(C)C)cc1`?
EBNA-1 inhibitor: 2; aDG glyco up: 0; NR1D1 modulator: 5; PG9 binder: -2; p47phox inh: 179*; ZTA DNA inh: 2

Assay outcomes (PubChem)
